# A selection follows.
# aSyn 5UTR act – Activators working through SNCA 5'UTR binding (MLPCN) | activity score, % (tested at 7.5 µM), hits read low | alpha-synuclein 5'UTR reporter, activators screen | 300,000 compounds, 7.1% hits; in the data active means activity score below about -60%
# * = called active by the depositor.
SMILES,aSyn 5UTR act
CC1(C)CC(=O)C2=C(C1)Nc1ccccc1N=C2,-162.9*
O=C1c2ccccc2NC(c2ccccn2)N1c1ccc(Cl)cc1 (stereo not given),-138.0*
Cc1ccc2nc(NC(=O)c3ccc(NS(=O)(=O)c4cccs4)cc3)sc2c1,-129.8*
COc1ccc(C(=O)c2c[nH]c3ccccc23)cc1,-196.4*
COc1ccc(-c2nsc3c(N4CCCCC4C)ncnc23)cc1 (stereo not given),89.8
Cc1cc(NS(=O)(=O)c2ccc(NC(=O)c3cc4c(=O)n5ccccc5nc4s3)cc2)nc(C)n1,-79.2*
CSc1ccc(CNC(=O)Cc2ccc(NC(=O)C3=C(C)OCCS3)cc2)cc1,-152.8*
Cc1csc2ncnc(N3CCN(C(=S)Nc4ccc(C(F)(F)F)cc4)CC3)c12,55.9
CCN(CC)c1ccc(C2Nc3cccc4cccc(c34)N2)cc1,-171.1*
COc1ccc(C(=O)Nc2cccc([N+](=O)[O-])c2)cc1Br,-85.0*
O=[N+]([O-])/C=C\c1ccc(N2CCCC2)c(F)c1,-142.5*
Cc1cc(/C=N/NC(=O)c2cccc(F)c2)c(C)n1-c1ccccc1,-152.2*
CN(C)c1ccc(-c2noc(-c3ccccc3O)n2)cc1,71.4
NS(=O)(=O)c1ccc2nc(NC(=O)c3ccc(Br)o3)sc2c1,-140.9*
C/C(N)=C(/C#N)C(=O)CSc1nc2ccccc2[nH]1,-114.8*
O=C(Nc1ccc2c(c1)OCCO2)c1cccs1,-76.5*
Cc1nn(C)c(C)c1CNC(=O)Nc1cccc(Cl)c1,-105.5*
COc1ccc(Nc2cc(C)c3c(O)cccc3n2)cc1,-140.4*
CC(=O)c1sc(NC(=O)c2cnc(Cl)c(Cl)c2)nc1C,-127.7*
Cc1nn(-c2ccc(Cl)nn2)c(=O)c2ccccc12,-89.0*
Cc1ccc(/C=N/Nc2nncc(-c3ccccc3)n2)o1,-99.1*
Cc1ccc(-n2nnc(-c3cccnc3)n2)cc1,-116.9*
Cc1cc(/C=C2\SC(=S)N(Cc3ccco3)C2=O)c(C)n1-c1ccccc1,-74.0*
Cc1ccc(O)c(C2=NNC(c3ccc(Cl)cc3)C2)c1 (stereo not given),-127.6*
O=C(Nc1ccc2c(c1)C(=O)OC2)c1ccc(Cl)cc1Cl,-75.0*
SMILES,aSyn 5UTR act
Cn1c(C(=O)N/N=C/c2ccccc2)cc2ccccc21,-108.2*
N/C(=N\OC(=O)c1ccccc1[N+](=O)[O-])c1cccnc1,-96.9*
Cc1cn(CCC(=O)Nc2ccccc2N2CCOCC2)c2ccccc12,-105.9*
COc1cc(/C=C2\SC(N)=NC2=O)cc(OC)c1,-63.9*
Cc1ccc2ccc(C3C(=O)c4ccccc4C3=O)nc2c1,-145.7*
Cc1ccccc1Nc1nc(-c2sc(NC(=O)c3cccc(Cl)c3)nc2C)cs1,-145.5*
CCOc1cc(/C=C(/C#N)C(=O)Nc2ccc(O)cc2)cc(Br)c1O,83.7
CC(=O)c1ccc(NC(=O)c2ccc3nc(C)sc3c2)cc1,-193.4*
O=C(NCc1cccnc1)c1ccc(-c2cc3ccccc3oc2=O)cc1,-138.7*
CCOC(=O)Cc1csc(NC(=O)c2cccs2)n1,-176.3*
COc1ccc2nc(NC(=O)c3ccc(F)cc3)sc2c1,-155.6*
O=C(/C=C/c1ccc(S(=O)(=O)NCc2ccco2)cc1)NCc1ccccc1Cl,-72.3*
Fc1ccc(-c2nnn(Cc3ccc(F)cc3Cl)n2)cc1,-71.4*
COc1ccc(-c2cc(C(=O)Nc3ccc(C)cc3)no2)cc1,-70.8*
CC(C)Sc1nc(N)nc(-c2cccs2)c1C#N,-145.6*
CCC(C(=O)Nc1ccc2c(c1)OCCO2)n1nnc2ccccc2c1=O (stereo not given),-133.3*
Cc1nn(-c2ccccc2)c(Cl)c1/C=N/NC(=O)c1ccnn1C,-108.5*
CC1C(=O)C(C)C(c2ccc(Cl)cc2)NC1c1ccc(Cl)cc1 (stereo not given),68.5
CC(=O)Nc1ccccc1C(=O)C(=O)Nc1cccc(F)c1,-148.8*
C/C(=N\NC(=O)C1=NNC(=O)C1C)c1cccs1 (stereo not given),-80.6*
CC(=O)c1ccc(OCc2cc(C(=O)NC3CCCCC3)no2)cc1,-80.7*
O=C(NCc1ccncc1)C(=O)Nc1nc2ccccc2s1,-71.6*
CCN(CC)C(=O)CCCOc1ccc(Cl)cc1Cl,-96.1*
OC(COc1ccc(OCc2ccccc2)cc1)CN1CCCCC1 (stereo not given),-73.1*
Brc1ccc(/C=C/C=N/Nc2nc3ccccc3s2)cc1,-72.8*
SMILES,aSyn 5UTR act
CC1=C(CC(=O)c2ccc(Cl)cc2)C(=O)c2ccccc2C1=O,-70.0*
CCCN1C(=O)S/C(=C\c2ccc(N3CCOCC3)o2)C1=O,-94.0*
CC(C)(C)c1cc(CCC(=O)NNC(=S)NC(=O)c2ccccc2)cc(C(C)(C)C)c1O,65.8
Cc1cccc(C(=O)Nc2cccc(C(=O)N/N=C/c3ccc4c(c3)OCO4)c2)c1,-109.2*
COC(=O)c1ccc(NC(=S)Nc2ccccn2)cc1,-171.3*
CCOC(=O)c1ccc(NC(=S)Nc2ccccn2)cc1,-136.8*
N#CCCN1CCN(C(=S)c2ccc(-c3cccc(Cl)c3)o2)CC1,-89.3*
CC1SCC(NC(=O)c2ccccc2Cl)CS1 (stereo not given),-101.6*
COCC(=O)N/N=C\c1ccccc1OC/C=C/c1ccccc1,-94.8*
Nn1c(Nc2ccccc2)nc2ccccc21,-99.8*
Cc1ccc(C(=O)CCC2CCCC2=O)cc1 (stereo not given),-100.0*
C/C(=N\NC(=O)c1cccc([N+](=O)[O-])c1)c1cccs1,-81.3*
COc1ccc(OCCCC(=O)Nc2ccc3c(c2)OCCO3)cc1,-131.6*
O=C(Nc1nccs1)C(Br)C(Br)c1ccccc1 (stereo not given),-75.1*
Cc1cc(C)nc(SC/C=C/c2ccccc2)n1,-89.0*
c1ccc(OCc2nc(-c3ccccc3)no2)cc1,-202.0*
CCCCc1ccc(NC(=O)CC(C)C)cc1,-69.7*
O=C(Nc1ccc2c(c1)OCCO2)c1cc2sccc2n1Cc1ccc(F)cc1,-109.7*
CCOC(=O)c1csc(NC(=O)c2cccs2)n1,-108.5*
Cc1ccc2nc(N(CCN(C)C)C(=O)c3cc(Cl)sc3Cl)sc2c1,-133.5*
Cc1ccc(/C=N/NC(=S)N2CCOCC2)cc1,-85.0*
Cc1cccc(C)c1OCc1cc(C(=O)N2CCC(C3CCCCC3)C2)no1 (stereo not given),-159.0*
O=C(/C=C/c1ccc(-c2ccccc2[N+](=O)[O-])o1)c1ccco1,-135.9*
Cc1ccc(C(=O)Nc2ccc3c(c2)OCO3)o1,-118.0*
CCc1nnc(NC(=O)CSc2ccc(-c3ccc(-n4cccn4)cc3)nn2)s1,-98.4*
SMILES,aSyn 5UTR act
Cc1ccccc1CSc1nnc(-c2ccncc2)o1,-85.7*
O=C(c1ccc(S(=O)(=O)Cc2cc(F)ccc2F)c([N+](=O)[O-])c1)N1CCCCC1,-102.3*
O=C(/C=C/c1ccc([N+](=O)[O-])s1)N1CCCC1,-101.7*
COc1cccc(NC(=O)C2=COCCO2)c1,-63.6*
O=C(c1ccco1)n1nc(-c2ccccc2)nc1SCc1ccccc1,-112.2*
Cc1ccccc1C(=O)Nc1cccc(-c2ccc(N3CCOCC3)nn2)c1,-64.9*
CCNC(=S)N/N=C/c1cn(Cc2ccccc2F)c2ccccc12,52.0
Cc1cc(C)c2c(N)c3ccccc3nc2n1,-622.7*
NC(=O)c1sc2nc(-c3cccnc3)ccc2c1N,-101.5*
O=C(/C=C/c1ccco1)NC1=NCCS1,-108.2*
CCC(=O)NC(=S)Nc1ccc(N2CCOCC2)cc1,-81.8*
O=C1CCCc2nc(N3CCN(C(=O)c4ccco4)CC3)ncc21,-93.0*
O=C(N/N=C/c1sc2ccccc2c1O)c1ccccc1,81.5

# Screening data (PubChem BioAssay)
